Laboratory results from PubChem BioAssay (NCI).
This is part of a sample that, as a whole, favours compounds with a hit. Of some 83,000 tested, about 20% had one in any assay.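 Values shown are percent growth following 48 h exposure of cells in 96-well plates to a single concentration of compound; below 10 was considered active.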 Active and inactive are the calls of the source.

How the values were obtained:
Experiment in all cases: NCI-60 one-dose screen, 48 h (100 = growth as untreated, 0 = no growth, -100 = all killed)
Conditions in all cases: 10 µM unless noted
SR leukemia = tested on: SR leukemia
OVCAR-8 ovarian = tested on: OVCAR-8 ovarian
OVCAR-5 ovarian = tested on: OVCAR-5 ovarian
OVCAR-4 ovarian = tested on: OVCAR-4 ovarian
IGROV1 ovarian = tested on: IGROV1 ovarian
OVCAR-3 ovarian = tested on: OVCAR-3 ovarian
HS 578T breast = tested on: HS 578T breast
NCI/ADR-RES ovarian = tested on: NCI/ADR-RES ovarian
SK-OV-3 ovarian = tested on: SK-OV-3 ovarian
RPMI-8226 leukemia = tested on: RPMI-8226 leukemia

Measured: growth

COc1cccc(NC(=O)OC(C)C)c1
inactive: SR leukemia 92.4% | OVCAR-8 ovarian 106% | OVCAR-5 ovarian 96.4% | OVCAR-4 ovarian 93.1% | IGROV1 ovarian 99.7% | OVCAR-3 ovarian 121% | HS 578T breast 99% | NCI/ADR-RES ovarian 98.4%

CC(C)(C)[Si](C)(C)OC1[C@@H](O[Si](C)(C)C(C)(C)C)[C@@H](CNC(=O)NC(=O)NC(=O)CCl)O[C@H]1n1cnc2c(NC(=O)Nc3ccccc3)ncnc21 (some centres not stated)
active: SR leukemia -10.7% | IGROV1 ovarian -51.8% | OVCAR-3 ovarian -6.77%
inactive: OVCAR-8 ovarian 25.1% | OVCAR-4 ovarian 58.1% | SK-OV-3 ovarian 97.3% | HS 578T breast 74.3% | NCI/ADR-RES ovarian 50.4%

COc1ccc(C2NC(=O)c3cc4c(cc3N2)OCO4)cc1 (configuration not stated)
inactive: RPMI-8226 leukemia 27.8% | OVCAR-8 ovarian 22.3% | OVCAR-5 ovarian 45.3% | OVCAR-4 ovarian 59.5% | IGROV1 ovarian 42.8% | HS 578T breast 16.4%
active: SK-OV-3 ovarian -7.72% | OVCAR-3 ovarian -45.9% | NCI/ADR-RES ovarian 3.94%

COc1ccc(CC2c3cc(OC)c(OC)cc3CC[N+]2(C)CCC(=O)OCCCCCOC(=O)CC[N+]2(C)CCc3cc(OC)c(OC)cc3C2Cc2ccc(OC)c(OC)c2)cc1OC (configuration not stated)
inactive: RPMI-8226 leukemia 96.3% | OVCAR-8 ovarian 96.5% | OVCAR-5 ovarian 103% | OVCAR-4 ovarian 89.8% | SK-OV-3 ovarian 110% | IGROV1 ovarian 102% | OVCAR-3 ovarian 95.9% | HS 578T breast 93.4% | NCI/ADR-RES ovarian 78.1%

COc1ccc2nc(-c3ccc(-c4noc(-c5ccc(Cl)cc5)n4)cc3)[nH]c2c1
inactive: RPMI-8226 leukemia 101% | OVCAR-8 ovarian 74.1% | OVCAR-5 ovarian 92.6% | SK-OV-3 ovarian 90.7% | IGROV1 ovarian 78.1% | OVCAR-3 ovarian 64.9% | HS 578T breast 62.1% | NCI/ADR-RES ovarian 47.1%
active: OVCAR-4 ovarian -25.9%

N=c1nc(N2CCCCC2)cc(N)n1O
inactive: RPMI-8226 leukemia 109% | OVCAR-8 ovarian 103% | OVCAR-5 ovarian 103% | OVCAR-4 ovarian 92.5% | SK-OV-3 ovarian 103% | IGROV1 ovarian 118% | OVCAR-3 ovarian 112% | HS 578T breast 109% | NCI/ADR-RES ovarian 122%

O=[N+]([O-])c1ccc(N=Nc2c(NNc3ccc([N+](=O)[O-])cn3)cc(S(=O)(=O)O)c3ccccc23)nc1
active: OVCAR-3 ovarian -5.33%
inactive: SR leukemia 47.2% | OVCAR-8 ovarian 67.5% | OVCAR-5 ovarian 91.4% | SK-OV-3 ovarian 78% | IGROV1 ovarian 84.9% | NCI/ADR-RES ovarian 79.5%

O=C(/C=C/c1ccco1)c1ccccc1O
inactive: RPMI-8226 leukemia 92.4% | OVCAR-8 ovarian 104% | OVCAR-5 ovarian 101% | OVCAR-4 ovarian 106% | SK-OV-3 ovarian 115% | IGROV1 ovarian 104% | OVCAR-3 ovarian 97% | HS 578T breast 120% | NCI/ADR-RES ovarian 97.7%

CN1C(=O)C(C(=O)/C=C/c2ccccc2C(=O)O)C(=O)N(C)C1=O
inactive: SR leukemia 98.1% | OVCAR-8 ovarian 102% | OVCAR-4 ovarian 109% | SK-OV-3 ovarian 88.8% | IGROV1 ovarian 119% | OVCAR-3 ovarian 110% | HS 578T breast 98.5% | NCI/ADR-RES ovarian 114%

CCN(CC)C(=O)O/N=C(/C)c1ccccc1
inactive: SR leukemia 104% | OVCAR-8 ovarian 93.3% | OVCAR-4 ovarian 80.7% | SK-OV-3 ovarian 111% | IGROV1 ovarian 126% | OVCAR-3 ovarian 109% | NCI/ADR-RES ovarian 103%

O=C1OCC2=C1C(c1ccccc1)c1cc3c(cc1N2CCO)CCC3 (configuration not stated)
active: SK-OV-3 ovarian -20.7% | OVCAR-3 ovarian -21.6% | HS 578T breast 3.94% | NCI/ADR-RES ovarian -70.4%
inactive: RPMI-8226 leukemia 23.9% | OVCAR-8 ovarian 36.5% | OVCAR-5 ovarian 26.1% | OVCAR-4 ovarian 30% | IGROV1 ovarian 12.4%

O=C(Nc1ccccc1)c1cc2ccccc2s1
inactive: SR leukemia 82.1% | OVCAR-8 ovarian 96.9% | OVCAR-4 ovarian 60% | SK-OV-3 ovarian 99.4% | IGROV1 ovarian 87.3% | OVCAR-3 ovarian 105% | HS 578T breast 98.5% | NCI/ADR-RES ovarian 94.4%

COc1ccc(/C=C/c2nc(NCCCN(C)C)c3ccccc3n2)cc1
active: RPMI-8226 leukemia 0.379%
inactive: OVCAR-8 ovarian 79.8% | OVCAR-5 ovarian 76.9% | OVCAR-4 ovarian 62.9% | SK-OV-3 ovarian 121% | IGROV1 ovarian 49.9% | OVCAR-3 ovarian 79.4% | HS 578T breast 90.5% | NCI/ADR-RES ovarian 87.9%

COc1ccc(-c2cnnn2-c2nonc2-n2cccc2)cc1
inactive: RPMI-8226 leukemia 27.9% | OVCAR-8 ovarian 31.3% | OVCAR-5 ovarian 37.2% | OVCAR-4 ovarian 42.9% | IGROV1 ovarian 28.9%
active: SK-OV-3 ovarian -4.76% | OVCAR-3 ovarian -38.9% | HS 578T breast -1.93% | NCI/ADR-RES ovarian 6.88%

CSc1nc(N)c2[nH]c(-c3cc4ccccc4[nH]c3=O)nc2n1
inactive: RPMI-8226 leukemia 85.1% | OVCAR-8 ovarian 90.2% | OVCAR-5 ovarian 119% | OVCAR-4 ovarian 83.7% | SK-OV-3 ovarian 66.1% | IGROV1 ovarian 61.5% | OVCAR-3 ovarian 119% | HS 578T breast 94.6% | NCI/ADR-RES ovarian 94.8%

COc1ccc(Nc2nc(N)nc3c(=O)[nH]ccc23)cc1
inactive: RPMI-8226 leukemia 97.3% | OVCAR-8 ovarian 107% | OVCAR-5 ovarian 107% | OVCAR-4 ovarian 111% | SK-OV-3 ovarian 107% | IGROV1 ovarian 87.5% | OVCAR-3 ovarian 113% | HS 578T breast 118% | NCI/ADR-RES ovarian 100%

CC1(C)CC(=O)c2cc3c(N)c(C(=O)Nc4ccc(Cl)cc4)sc3nc2C1
inactive: SR leukemia 113% | OVCAR-8 ovarian 111% | SK-OV-3 ovarian 106% | IGROV1 ovarian 111% | OVCAR-3 ovarian 111% | HS 578T breast 109% | NCI/ADR-RES ovarian 114%

O=C1C=CN2C(=O)CC=CC2[C@@H]1O (some centres not stated)
inactive: RPMI-8226 leukemia 96.4% | OVCAR-8 ovarian 114% | OVCAR-5 ovarian 121% | OVCAR-4 ovarian 110% | SK-OV-3 ovarian 104% | IGROV1 ovarian 118% | OVCAR-3 ovarian 120% | HS 578T breast 121% | NCI/ADR-RES ovarian 106%

N/C(=N\O)c1ncc(-c2ccc(C(F)(F)F)cc2)c(NC2CCCCCC2)n1
active: SR leukemia -48.8% [100 µM] | OVCAR-5 ovarian -76.5% [100 µM] | OVCAR-4 ovarian -6.06% [100 µM] | SK-OV-3 ovarian -17.8% [100 µM] | IGROV1 ovarian -77.2% [100 µM] | OVCAR-3 ovarian -95% [100 µM] | HS 578T breast -43.3% [100 µM] | NCI/ADR-RES ovarian -61.8% [100 µM]

C=C(COC(C)=O)[C@H]1CC/C(C)=C/CC/C(C)=C/CC[C@@]2(C)O[C@H]2C1
inactive: RPMI-8226 leukemia 180% | OVCAR-8 ovarian 103% | OVCAR-5 ovarian 99.2% | OVCAR-4 ovarian 115% | SK-OV-3 ovarian 125% | IGROV1 ovarian 103% | OVCAR-3 ovarian 121% | HS 578T breast 108% | NCI/ADR-RES ovarian 102%

N=C(N)c1ccc(NCCNc2ccc(C(=N)N)cc2)cc1
inactive: RPMI-8226 leukemia 82.8% | OVCAR-8 ovarian 92.4% | OVCAR-5 ovarian 95.1% | OVCAR-4 ovarian 110% | SK-OV-3 ovarian 133% | IGROV1 ovarian 98.5% | OVCAR-3 ovarian 110% | HS 578T breast 109% | NCI/ADR-RES ovarian 99%

O=C(Nc1ccc(Br)cc1)c1ccc(Cl)c(Cl)c1
active: RPMI-8226 leukemia -6.3%
inactive: OVCAR-8 ovarian 89.3% | OVCAR-5 ovarian 72% | OVCAR-4 ovarian 28.8% | SK-OV-3 ovarian 63.7% | IGROV1 ovarian 66.7% | OVCAR-3 ovarian 16% | HS 578T breast 79.6% | NCI/ADR-RES ovarian 36.6%

CCCCSc1ncnc2c1ncn2C1CCCCO1 (configuration not stated)
inactive: SR leukemia 90.5% | OVCAR-8 ovarian 105% | OVCAR-4 ovarian 108% | SK-OV-3 ovarian 106% | IGROV1 ovarian 106% | OVCAR-3 ovarian 109% | HS 578T breast 110% | NCI/ADR-RES ovarian 102%

CCOC(=O)c1cc(C(=O)OCC)c(C)nc1C
inactive: SR leukemia 87.9% | OVCAR-8 ovarian 104% | SK-OV-3 ovarian 114% | IGROV1 ovarian 111% | OVCAR-3 ovarian 114% | HS 578T breast 126% | NCI/ADR-RES ovarian 110%

O=C1Nc2ccccc2/C1=C\c1nc(C2CCN(S(=O)(=O)c3ccc(F)cc3)CC2)n2ccccc12
inactive: RPMI-8226 leukemia 94.3% | OVCAR-8 ovarian 18% | OVCAR-5 ovarian 88% | OVCAR-4 ovarian 13.6% | SK-OV-3 ovarian 57.8% | IGROV1 ovarian 57% | OVCAR-3 ovarian 58.6% | HS 578T breast 19% | NCI/ADR-RES ovarian 17%

CCN(CC)c1ccc(/C=C2/NC(=O)NC2=O)cc1
active: HS 578T breast -2.99% | NCI/ADR-RES ovarian -31.9%
inactive: RPMI-8226 leukemia 74.1% | OVCAR-8 ovarian 79.9% | OVCAR-5 ovarian 33.2% | OVCAR-4 ovarian 77% | SK-OV-3 ovarian 33.7% | IGROV1 ovarian 46.7% | OVCAR-3 ovarian 19.3%

CCC(=O)OCc1ccc(OC)cc1
inactive: RPMI-8226 leukemia 107% | OVCAR-8 ovarian 102% | OVCAR-5 ovarian 95% | OVCAR-4 ovarian 107% | SK-OV-3 ovarian 108% | IGROV1 ovarian 102% | OVCAR-3 ovarian 110% | HS 578T breast 135% | NCI/ADR-RES ovarian 99.4%

CC(C)(CCc1ccccn1)C(=O)CCCc1ccccn1
inactive: SR leukemia 90.9% | OVCAR-8 ovarian 105% | OVCAR-4 ovarian 111% | SK-OV-3 ovarian 108% | IGROV1 ovarian 108% | OVCAR-3 ovarian 110% | HS 578T breast 111% | NCI/ADR-RES ovarian 106%
